What was measured:
Assay in all cases: PBM binding z-score (relative to random genomic background probes); higher = stronger binding; sequences stand for … in GC…GCGATTGACAGCGTAGAATGAAGG
[1] = system: RARb homodimer (NR concentration 270 nM)
Procedure, shortened: (§1)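 Each nuclear receptor dimer, without ligand, was incubated for 1 h on custom Agilent 4×180K protein-binding microarrays. Binding was detected with antibodies against each partner (one per run), and scanned fluorescence was regression-normalized. The binding z-scores are referenced to random human genomic background probes.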

[2] = system: RARg:RXRa (NR concentration 270 nM, RXRa partner concentration 90 nM)
Procedure, shortened: as §1

[3] = system: RARg homodimer (NR concentration 270 nM)
Procedure, shortened: as §1

[4] = system: RXRa DBDmut IVT, anti-RXR (DBD mutation: RXRa K156A/R161A, NR concentration 90 nM)
Procedure, shortened: as §1

[5] = system: RXRa homodimer (NR concentration 180 nM)
Procedure, shortened: as §1

[6] = system: THRa:RXRa (NR concentration 90 nM, RXRa partner concentration 90 nM)
Procedure, shortened: as §1

[7] = system: THRa homodimer (NR concentration 90 nM)
Procedure, shortened: as §1

[8] = system: VDR homodimer (NR concentration 270 nM)
Procedure, shortened: as §1

| Sequence | PBM binding z-score [1] | PBM binding z-score [2] | PBM binding z-score [3] | PBM binding z-score [4] | PBM binding z-score [5] | PBM binding z-score [6] | PBM binding z-score [7] | PBM binding z-score [8] |
| --- | --- | --- | --- | --- | --- | --- | --- | --- |
| TCTCGCAGGACACGAAAGGTCAGAGCTCGACATC | 4.29 | 4.42 | 4.47 | 1.05 | 4.07 | 3.42 | 0.878 | 0.759 |
| AGAACGAGGGCAATGAGCTGATAGCACGGGTGGC | 0.707 | 1.15 | 1.22 | 1.19 | 0.871 | 0.598 | -0.379 | 0.597 |
| TTACCAAGCTGAGCTGAGGTCGTTGATCCAACTC | 0.0127 | -0.204 | -0.865 | 0.00802 | 0.266 | 2.08 | 1.17 | 0.915 |
| CCTCGGAGGACAACAGGAGCTCAGAGCTGCCAGA | -0.211 | 0.18 | 0.813 | 0.0828 | -0.62 | 0.178 | -0.484 | -0.365 |
| AGAACGAGGGCACGCTGAATTGATAGCAGAGTAG | 0.888 | 1.78 | 2.36 | 1.73 | 1.18 | 1.53 | -0.215 | 0.542 |
| GCTAGCAGGCCATTTGGGTCACTCCATGACGGGC | 1.6 | 0.733 | 1.19 | 0.0531 | 0.716 | 1.61 | 0.324 | 0.419 |
| AGTCAAAGTTCGCTAGGTAACGTAAGATTCAGCT | 0.79 | 1.41 | 1.49 | 1.92 | 0.868 | 0.668 | -0.0669 | 0.872 |
| ACTAGTTGGTCAGCTGAGGTCCCACACAATTCGG | 0.808 | 0.425 | 0.578 | 0.281 | 0.206 | 2.75 | 0.564 | -0.00436 |
| GCTATTAGTTGAATGGGCAACCGAATGATTCTCG | -0.506 | -0.114 | 0.0984 | 0.405 | -0.209 | -0.559 | -0.678 | -0.095 |
